A selection: hits, their analogues and other compounds. The true share with any hit is near 1.8%.
KLF5 inh: KLF5 expression inhibitors, primary screen, DLD-1 cells, luminescence; DLD-1 KLF5 promoter-luciferase reporter; inhibition, % at 5 µM; 290,000 compounds, 0.23% hits; AID 1700, 2009;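 active = inhibition above a per-plate limit of that plate's mean compound inhibition plus 3 SD, cut at about 60% in these data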;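 note: higher means less KLF5 promoter-driven luciferase light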
IEC-6 tox: cytotoxicity in IEC-6 intestinal epithelial cells, primary screen, cytotoxicity control for KLF5 inhibitor project, cell-based, luminescence. inhibition, % at 5 µM. IEC-6 cytotoxicity, luminescence viability. 290,000 compounds, 0.78% hits
BaF3 parental: parental Ba/F3 cell viability inhibition, counter-screen for JAK2V617F inhibitor project, murine pro-B, CellTiter-Glo luminescence | CellTiter-Glo ATP luminescence | inhibition, % at 5.6 µM | 220,000 compounds, 1.1% hits | AID 1486, 2009;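 active = inhibition above a per-campaign cutoff, the mean inhibition of all tested compounds plus 3 SD, cut at about 27% in these data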
Ba/F3 V617F tox: reduced viability of JAK2V617F-dependent Ba/F3 cells, primary screen, JAK2V617F inhibitor project, cell-based, Ba/F3 EpoR-JAK2V617F, luminescence. 220,000 compounds, 1.1% hits. ATP luminescence. inhibition, % at 5.6 µM;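 active = inhibition above the campaign mean plus 3 SD over all tested compounds, cut at about 24% in these data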;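 note: cytokine-independent growth of Ba/F3 cells driven by EpoR plus mutant JAK2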
APP transl inh: inhibitors of APP translation via 5'UTR reporter, primary screen, APP 5'UTR luciferase, SH-SY5Y cells. 190,000 compounds, 0.82% hits. inhibition, % at 2 µM. SH-SY5Y APP 5'UTR-luciferase reporter, luminescence;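 active = inhibition above a set limit, derived from the sample mean plus 3 SD, cut at about 45% in these data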
IEC-6 cytotox cf: cytotoxic compounds in IEC-6 epithelial cells, confirmation, cytotoxicity control, cell-based, luminescence; shares compounds with IEC-6 tox; IEC-6 rat intestinal epithelial viability; inhibition, % at 5 µM; 1,900 compounds, 63% hits; AID 1907, 2009
Numbers stand for hits; . = inactive; / = no result shown. Cut-off read from the data, not from the text of the source, unless noted: active = inhibition above about 22%; inactive = the rest.

SMILES | KLF5 inh | IEC-6 tox | BaF3 parental | Ba/F3 V617F tox | APP transl inh | IEC-6 cytotox cf
C/C(=N\NC(=O)c1n[nH]c2c1CCC2)c1ccco1 | . | 79 | 86 | 83 | / | .
O=C(CSc1nnc(Cc2ccccc2)o1)N1CCc2ccccc21 | . | . | . | . | . | /
O=C(O)c1ccc(N/N=C/c2ccc(-c3ccc(Br)cc3)o2)cc1 | . | 28 | / | / | / | 28
CC1(C)CC(N2CCCC2)=CC(=[N+]2CCCCC2)C1 | . | 23 | 67 | 82 | . | 33
O=[N+]([O-])c1cc([N+](=O)[O-])c2oc(-c3ccccc3)c(Br)c2c1O | . | 29 | / | / | / | .
O=C(Nc1ccccc1N1CCN(C(=O)c2ccccc2)CC1)c1ccc([N+](=O)[O-])o1 | . | 28 | / | / | / | .
CCOc1ccc(C2CC(=O)NC3=C2C(=O)CCC3)cc1Cl (stereo unspecified) | . | . | . | . | . | /
CN(C)S(=O)(=O)c1ccc(-c2csc(N/N=C/c3ccco3)n2)cc1 | . | . | . | . | / | /
COc1ccc(CN=C(N)N=C(N)N)cc1Cl | . | . | . | . | . | /
O=C(Nc1ccc(S(=O)(=O)N2CCOCC2)cc1)c1cc(-c2cc(Cl)ccc2O)n[nH]1 | . | 36 | 60 | 77 | / | .
O=C(N/C(=C/c1ccccc1Cl)C(=O)N1CCCCC1)c1ccco1 | . | . | / | / | / | /
Cc1ccc(-n2[nH]c(C)c(/C=N/c3ccccn3)c2=O)cc1 | . | . | . | . | . | /
C=CCc1cccc(/C=N/NC(=O)c2ccccc2OC)c1O | . | 41 | . | . | . | .
COc1ccc(CCN2C(=O)c3ccccc3NC2c2cc(Cl)c(O)c(OC)c2)cc1 (stereo unspecified) | . | 54 | / | / | / | .
O=C(c1cc(NC(=O)C23CC4CC(CC(C4)C2)C3)cc(NC(=O)C23CC4CC(CC(C4)C2)C3)c1)N1CCCCC1 | . | 37 | . | . | . | 30
O=C1CN(C(=O)COc2ccc(Cl)cc2Cl)c2ccccc2N1 | . | . | / | / | / | /
CCOC(=O)CN=C/C(C(=O)Nc1nccs1)=C(/C)O | . | . | . | . | . | /
C[n+]1cn(CC(O)COCc2ccccc2)c2ccccc21 (stereo unspecified) | . | . | . | . | . | /
N#CC(C#N)=C(N)CSc1cccc[n+]1[O-] | . | 24 | . | . | . | .
O=C(N/N=C/c1ccco1)c1cc(-c2ccncc2)nc2ccccc12 | . | 31 | / | / | / | .
Cc1c(OCC(=O)N(C)c2ccccc2)ccc2c3c(c(=O)oc12)CCC3 | . | . | / | / | / | /
Cc1[nH]nc(Nc2ccc(C(C)C)cc2)c1[N+](=O)[O-] | . | 40 | . | . | / | 23
O=C1/C(=C/c2ccncc2)CCc2ccccc21 | . | . | . | . | / | /
O=C(OCC(=O)N1CCCC1=O)C1COc2ccccc2O1 (stereo unspecified) | . | . | . | . | . | /
COC(=O)/C=C/c1ccc2c(c1)OCO2 | . | . | . | . | . | /
SMILES | KLF5 inh | IEC-6 tox | BaF3 parental | Ba/F3 V617F tox | APP transl inh | IEC-6 cytotox cf
CCC1=Nc2cc(C(=O)NCc3cccnc3)ccc2Sc2ccc(C)cc21 | . | 67 | 44 | 72 | / | 56
Cc1ccsc1CNS(=O)(=O)c1ccc(F)cc1 | . | . | / | / | / | /
O=C(Cn1ncc(Cl)c(Cl)c1=O)NC1CCS(=O)(=O)C1 (stereo unspecified) | . | . | . | . | / | /
CCOC(=O)c1cc2c(ccn2C)n1Cc1cc(C)ccc1C | . | 46 | . | . | . | 25
O=C(Nc1ccccc1N1CCCC1)c1ccc([N+](=O)[O-])o1 | . | 66 | / | / | / | .
CCCN(CC(=O)Nc1ccc(F)c(F)c1F)CC(=O)Nc1c(Cl)cccc1Cl | . | 59 | . | . | . | 38
c1ccc2c(NCCc3c[nH]c4ccccc34)c3ccccc3nc2c1 | . | 22 | / | / | / | .
CCCCc1cc(=O)oc2c3c(cc(OCC(=O)NCCCO)c12)OC(C)(C)CC3 | . | . | / | / | / | /
c1ccc(-c2c[nH]c3[n+]2CCCCC3)cc1 | . | . | . | . | . | /
CCOc1ccc(-c2cc(C(=O)N/N=C/c3cccnc3)c3ccccc3n2)cc1 | . | 66 | / | / | / | 45
CCN(CC(=O)Nc1ccc(C)c(F)c1)CC(=O)NC(C)(C)C | . | . | . | . | . | /
CC(C)NC(=O)c1ccc2c(c1)N(CC(=O)N1CCCCC1)C(=O)C(C)(C)O2 | . | . | / | / | / | /
O=C(O)c1ccc(Nc2ncc([N+](=O)[O-])cc2[N+](=O)[O-])cc1 | . | . | . | . | . | /
Cc1ccc(CSCC(=O)Nc2ccccc2C(=O)O)cc1 | . | 28.9 | / | / | / | 24.8
Cc1ccccc1-c1noc(C(C)NC(=O)c2ccco2)n1 (stereo unspecified) | . | . | / | / | / | /
CCOC(=O)c1ccccc1NC(=O)Cn1c(-c2nonc2N)nc2ccccc21 | . | 77 | 75 | 79 | 94 | 52
Cc1ccc2oc(C(=O)NCc3ncc(C)[nH]3)c(C)c2c1 | . | 33.8 | / | / | / | .
CCOC(=O)C1C(C)=C(Nc2ccc(OC)cc2)C(=O)N1c1ccc(OC)cc1 (stereo unspecified) | . | . | . | . | . | /
COc1ccc(CC(=O)Nc2cc3oc4ccccc4c3cc2OC)cc1 | . | . | . | . | . | /
Cc1sc(NC(=S)NC(=O)c2ccco2)c(C(N)=O)c1C | . | . | . | . | . | /
CCn1c2ccccc2c2cc(NC(=O)CNCc3ccccc3OC)ccc21 | . | 71 | / | / | / | 40
CCOc1ccc(NC(=O)CCNC(=O)Cn2ccc3ccccc3c2=O)cc1 | . | . | / | / | / | /
N#C/C(=N/Nc1ccc(OC(F)(F)F)cc1)C(N)=S | . | 28 | 68 | 50 | / | 35
Cc1cccc(NC(=O)Nc2ccc3c(c2)CCC3)c1 | . | 90 | / | / | / | .
COc1ccc(NS(=O)(=O)c2ccc(O)c(NC(=O)c3ccc(S(=O)(=O)N4CCCCCC4)cc3)c2)cc1 | . | . | . | . | . | /
SMILES | KLF5 inh | IEC-6 tox | BaF3 parental | Ba/F3 V617F tox | APP transl inh | IEC-6 cytotox cf
CCOC(=O)Nc1nc(-c2ccccc2)c(C(=O)c2ccc(Cl)cc2)s1 | . | 86 | 77 | 73 | 94 | 57
COc1cccc(CNC(=O)C2Cc3ccccc3CN2C(C)=O)c1 (stereo unspecified) | . | . | / | / | / | /
OCCCNc1c2ccccc2nc2ccccc12 | . | 39 | / | / | / | 26
Cc1[nH]c2ccccc2c1/C=N/Nc1nc(Nc2ccccc2)nc(N2CCOCC2)n1 | . | 76 | 41 | 32 | . | 93
CC1CCN(C(=O)CSc2ccc(-c3ccccc3)nn2)CC1 | . | . | . | . | . | /
CCCCCCn1nc(C(=O)OCC(=O)NC2CCS(=O)(=O)C2)c2ccccc2c1=O (stereo unspecified) | . | . | . | . | . | /
Cc1ccc(S(=O)(=O)CCc2ccncc2)cc1 | . | . | / | / | / | /
Cc1[nH]nc(Nc2ccc(Br)cc2)c1[N+](=O)[O-] | . | 35 | . | . | / | .
Cc1noc(/C=C/N(C)C)c1S(=O)(=O)N1CCC(C(=O)NC(C)(C)C)CC1 | . | . | / | / | / | /
C=CCN1C(=O)C(O)(CC(=O)c2ccco2)c2cc(Br)ccc21 (stereo unspecified) | . | 87 | . | . | . | 23
CN1/C(=C\C(=O)c2cccnc2)C(C)(C)c2ccccc21 | . | . | . | . | . | /

Screening results deposited in PubChem BioAssay by several laboratories.
